Values joined by “and” are separate entries in the source; they are usually repeats but may differ in a detail not shown here. Equal entries are not always repeated. Results filed as inconclusive are left out. Where a call stands in place of a potency, no number is given. Active and inactive are the calls of the source. Calls come from the whole dose curve; as a rule, active = well fitted curve in the direction sought with a large enough effect; inconclusive = small, poorly fitted or top-dose-only effect, or another doubt; inactive = no such curve, though single readings can be large; an effect the other way counts as inactive or inconclusive.
Note: nearly all actives have a fitted effect of over 70% in size.
Potency is the fitted concentration of half-maximal effect.

One experiment can be described thus: Primary qHTS for inhibitors of nuclear receptor binding SET domain protein 2 (NSD2) in an isogenic RCH-ACV NSD2 p.E1099K mutant (9B) (AID 1645876). Particulars: RCH-ACV NSD2 E1099K (9B) viability, CellTiter-Glo, 72 h; series mostly up to 44.9 µM. In general terms: Quantitative high-throughput screening tests each substance at several concentrations.
For `Cc1coc2c1C(=O)C(=O)c1c-2ccc2c(C)cccc12`, the Potency entry is “inactive”.

As to `C[C@@H](NCc1cc2ccccc2[nH]1)c1cccc2ccccc12`, the Potency is 16.6 µM (active).

For `CN(C)CCN1C(=O)c2cccc3cc(N)cc(c23)C1=O`, the Potency was 5.25 µM (active).

On to `CCCCC(=O)O[C@]1(C(=O)CO)[C@@H](C)C[C@H]2[C@@H]3CCC4=CC(=O)C=C[C@]4(C)[C@@]3(F)[C@@H](O)C[C@@]21C`, for which the Potency entry is “inactive”.

Consider `O=C1c2cccc(O)c2C(=O)c2c(O)cc(CO)cc21`, for which the Potency result is “inactive”.

`CN1CCCN(C(=O)c2cccc(-c3ccc(C=C4C(=O)Nc5ccc(Cl)cc54)o3)c2)CC1`: the Potency was 0.206 µM (active).

In the case of `CC1(C)O[C@@H]2C[C@H]3[C@@H]4CCC5=CC(=O)C=C[C@]5(C)[C@@H]4[C@@H](O)C[C@]3(C)[C@]2(C(=O)CO)O1`, the Potency entry was “inactive”.

Take `Cc1cn([C@@H]2O[C@H](CO)[C@@H](O)[C@H]2F)c(=O)[nH]c1=O`: the Potency result is “inactive”.

On to `Cc1ccccc1C(=O)Nc1ccc(C(=O)N2CCCC(O)c3cc(Cl)ccc32)c(C)c1` (centres undefined), for which the Potency is 13.3 µM (active).

Turning to `CCn1c(=O)c2c(nc(C=Cc3ccc(OC)c(OC)c3)n2C)n(CC)c1=O`, the Potency entry was “inactive”.

The nature of a further experiment: Primary qHTS for inhibitors of nuclear receptor binding SET domain protein 2 (NSD2) in an RCH-ACV wild type WT cells (2C) (AID 1645877). The following applies: RCH-ACV (leukaemia line) NSD2 WT (2C) viability, CellTiter-Glo, 72 h; series mostly up to 44.9 µM.
Take `Cc1coc2c1C(=O)C(=O)c1c-2ccc2c(C)cccc12`: the Potency entry is “inactive”.

Turning to `C[C@@H](NCc1cc2ccccc2[nH]1)c1cccc2ccccc12`, the Potency was 14.8 µM (active).

As for `CN(C)CCN1C(=O)c2cccc3cc(N)cc(c23)C1=O`, the Potency is 4.17 µM (active).

As for `CCCCC(=O)O[C@]1(C(=O)CO)[C@@H](C)C[C@H]2[C@@H]3CCC4=CC(=O)C=C[C@]4(C)[C@@]3(F)[C@@H](O)C[C@@]21C`, the Potency is 8.4 nM (active) and 33.2 nM (active).

Turning to `O=C1c2cccc(O)c2C(=O)c2c(O)cc(CO)cc21`, the Potency entry was “inactive”.

For `CN1CCCN(C(=O)c2cccc(-c3ccc(C=C4C(=O)Nc5ccc(Cl)cc54)o3)c2)CC1`, the Potency is 0.184 µM (active).

Regarding `Cc1cn([C@@H]2O[C@H](CO)[C@@H](O)[C@H]2F)c(=O)[nH]c1=O`, the Potency entry was “inactive”.

As for `Cc1ccccc1C(=O)Nc1ccc(C(=O)N2CCCC(O)c3cc(Cl)ccc32)c(C)c1` (centres undefined), the Potency was 15 µM (active).

For the molecule `CCn1c(=O)c2c(nc(C=Cc3ccc(OC)c(OC)c3)n2C)n(CC)c1=O`, the Potency entry was “inactive”.

These data come from PubChem BioAssay (NCATS).
